# Tested on: U-2932
# Assay: growth inhibition by drug alone (1 - RLU/untreated control) (fraction); higher = stronger inhibition
# Conditions: 177Lu-lilotomab satetraxetan 0 ug/ml
# Method: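 U-2932 ABC-DLBCL cells were pretreated or not for 18 h with 1 ug/ml 177Lu-lilotomab satetraxetan (600 MBq/mg), washed and seeded (3000 cells/well) on 384-well plates pre-printed with the Selleck Cambridge Cancer Compound library. Viability was read by RealTime-Glo luminescence on days 3-6 after seeding. Effect = 1 - RLU/mean RLU of the 48 untreated no-drug control wells per plate; Bliss score = (M-E)/(1-Fa), with E the expected Bliss-additive effect.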
SMILES,"growth inhibition by drug alone (10 nM, time (day): 3)","growth inhibition by drug alone (10 nM, time (day): 4)","growth inhibition by drug alone (10 nM, time (day): 5)","growth inhibition by drug alone (10 nM, time (day): 6)","growth inhibition by drug alone (1000 nM, time (day): 3)","growth inhibition by drug alone (1000 nM, time (day): 4)","growth inhibition by drug alone (1000 nM, time (day): 5)","growth inhibition by drug alone (1000 nM, time (day): 6)"
O=C(Oc1ccc([N+](=O)[O-])cc1)N1CCC(C(O)(c2ccc3c(c2)OCO3)c2ccc3c(c2)OCO3)CC1,0.0143,0.0129,-0.0257,-0.105,-0.0233,0.0131,-0.0194,-0.0568
CC(O)(CS(=O)(=O)c1ccc(F)cc1)C(=O)Nc1ccc(C#N)c(C(F)(F)F)c1 (stereo not given) [Bicalutamide (Casodex)],0.0907,0.0654,-0.0744,-0.0699,-0.0505,-0.00664,-0.0598,-0.262
O=P1(N(CCCl)CCCl)NCCCO1 (stereo not given) [Cyclophosphamide monohydrate],-0.0368,-0.0191,-0.0185,0.00793,-0.0419,-0.0135,-0.0461,-0.0745
CC(=O)Nc1ccc(OC[C@](C)(O)C(=O)Nc2ccc([N+](=O)[O-])c(C(F)(F)F)c2)cc1 [Andarine (GTX-007)],0.0764,0.0433,-0.0579,-0.0688,0.0614,0.0399,-0.0394,0.0038
C=C1C[C@@H]2[C@H](CC[C@]3(C)C(=O)CC[C@@H]23)[C@@]2(C)C=CC(=O)C=C12 [Exemestane],0.0753,0.00319,-0.0809,-0.0708,-0.0344,-0.0359,-0.1,0.0186
